High-throughput results (PubChem BioAssay)
Many of the other results were omitted from the sample, so hits are more common in it than they were.
Pf Dd2 inh: inhibitors of Plasmodium falciparum Dd2 growth | 4.3% of 120,000 active | AID 1347417 | P. falciparum Dd2 growth, SYBR Green, 72 h | Potency, µM (top dose mostly 28.9 µM), hits mostly inhibitors; active means well fitted inhibition curve with a large enough effect; further: nearly all actives have a fitted effect of over 65% in size
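Infected erythrocytes (Dd2, 0.3% parasitemia, 2.5% hematocrit final) are added to compound in RPMI-1640/Albumax II medium, grown 72 h at 37C in low oxygen, then lysed with saponin/Triton-X containing SYBR Green and read by fluorescence.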
Large screens that a line does not name were inactive.

CN(C)C[C@@H]1CN(C2CCOCC2)C[C@H]1NC(=O)c1nccc2ccccc12	none
CC1=C[C@@H](CNC(=O)COCC(=O)O)[C@H](C(C)C)C[C@H]1Cc1nc2ccc(F)cc2[nH]1	none
O=C(c1cccc(Cl)c1)N1CCN(CCc2ccccn2)CC1	none
Cc1ccc(NC(=O)Cn2cc(C(=O)c3ccco3)c3ccccc32)c(C)c1	none
COc1cccc(CNC(=O)[C@@H]2C[C@@H](O)CN2C2CCN(C(=O)c3cccs3)CC2)c1	Pf Dd2 inh 8.9µM
Cc1ccc(C(=O)N2CCN(c3cc(-c4cccs4)[nH]n3)CC2)cc1C	none
CNc1c(NC(=O)c2ccc(OC)c(OC)c2)c(=O)oc2ccccc12	none
Cc1ccccc1NC(=O)CSc1nc2ccccc2c2nc(CCn3cncc3C)nn12	none
COc1ccc(S(=O)(=O)N2CCC3(CC2)CC(OC)CCO3)cc1 (centres undefined)	none
COCCNc1nc(-c2c(C)noc2C)cc2cc(C(C)C)oc12	none
Cc1cc(CN2CCC3(C2)C(=O)N(Cc2ccccc2)c2ccccc23)no1 (centres undefined)	none
